Assay results as given in the supplement of paper PMC7156485.

What was measured:
Conditions in all cases: concentration: 10 µM; 24 h
HCC1569 [1] = test: cell number relative to DMSO (% of DMSO); higher = more cells (less growth inhibition / toxicity)
In short: (§1)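 Compounds were applied at 10 µM for 24 h at 37 °C, in triplicate, to HCC1569 and TDF cells. The cells were then fixed and stained for H1.0, and nuclei were counterstained with DAPI. Nuclear H1.0 intensity or cell number is reported relative to the plate control as a percent, taking the median of replicates. Smoothing for positional effects was applied to HCC1569 values only.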

TDF [2] = test: as above
In short: as §1

TDF [3] = test: H1.0 immunofluorescence intensity relative to DMSO (% of DMSO); higher = stronger H1.0 induction, active = 120 or more
In short: as §1

HCC1569 [4] = test: H1.0 immunofluorescence intensity relative to DMSO (% of DMSO); higher = stronger H1.0 induction, active = 140 or more
In short: as §1
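For H1.0 immunofluorescence intensity relative to DMSO in this document: TDF is a line of transformed human dermal fibroblasts of mesenchymal origin.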
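For cell number relative to DMSO in this document: TDF denotes transformed human dermal fibroblasts of mesenchymal origin.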

NNC(=O)c1ccc(O)cc1 [4-Hydroxybenzhydrazide]
cell number (HCC1569 [1]): 97.7 | cell number (TDF [2]): 100 | H1.0 immunofluorescence intensity (TDF [3]): 97.5 (inactive) | H1.0 immunofluorescence intensity (HCC1569 [4]): 95.1 (inactive)

Cc1c(C(C)C2NCC(C)CC2O)ccc2c1CC1C2CC=C2CC(O)CCC21C (stereo unspecified) [Veratramine]
cell number (HCC1569 [1]): 96.7 | cell number (TDF [2]): 88.6 | H1.0 immunofluorescence intensity (TDF [3]): 104 (inactive) | H1.0 immunofluorescence intensity (HCC1569 [4]): 90.2 (inactive)

CC(N)Cc1cnc[nH]1.Cl.Cl (stereo not drawn) [Histamine, R(-)-alpha-methyl-, dihydrochloride]
cell number (HCC1569 [1]): 97.4 | cell number (TDF [2]): 102 | H1.0 immunofluorescence intensity (TDF [3]): 95.5 (inactive) | H1.0 immunofluorescence intensity (HCC1569 [4]): 93.1 (inactive)

CC(=O)OCC12CCC(C)=CC1OC1C(O)C(OC(C)=O)C2(C)C12CO2 (stereo unspecified) [Diacetoxyscirpenol]
cell number (HCC1569 [1]): 56.8 | cell number (TDF [2]): 13.6 | H1.0 immunofluorescence intensity (TDF [3]): 128 (active) | H1.0 immunofluorescence intensity (HCC1569 [4]): 95.6 (inactive)

CN1C2CCC1CC(OC(=O)C(CO)c1ccccc1)C2 (stereo unspecified) [Atropine]
cell number (HCC1569 [1]): 104 | cell number (TDF [2]): 110 | H1.0 immunofluorescence intensity (TDF [3]): 93.7 (inactive) | H1.0 immunofluorescence intensity (HCC1569 [4]): 107 (inactive)

C=CCN1CCC23c4c5ccc(O)c4OC2C(=O)CCC3(O)C1C5 (stereo unspecified) [Naloxone]
cell number (HCC1569 [1]): 98.5 | cell number (TDF [2]): 96.7 | H1.0 immunofluorescence intensity (TDF [3]): 99.5 (inactive) | H1.0 immunofluorescence intensity (HCC1569 [4]): 117 (inactive)

CCCCC(C#N)(Cn1cncn1)c1ccc(Cl)cc1 (stereo unspecified) [Myclobutanil]
cell number (HCC1569 [1]): 104 | cell number (TDF [2]): 92.6 | H1.0 immunofluorescence intensity (TDF [3]): 102 (inactive) | H1.0 immunofluorescence intensity (HCC1569 [4]): 102 (inactive)

CN1C2CCC1CC(OC(=O)c1cc(Cl)cc(Cl)c1)C2 (stereo unspecified) [3-Tropanyl-3,5-dichlorobenzoate]
cell number (HCC1569 [1]): 100 | cell number (TDF [2]): 106 | H1.0 immunofluorescence intensity (TDF [3]): 102 (inactive) | H1.0 immunofluorescence intensity (HCC1569 [4]): 108 (inactive)

C/C(Nc1ccccc1)=C1\C(=O)NC(Cc2ccccc2)C1=O (stereo unspecified) [(3E)-3-(1-anilinoethylidene)-5-benzyl-2,4-pyrrolidinedione]
cell number (HCC1569 [1]): 60.4 | cell number (TDF [2]): 7.27 | H1.0 immunofluorescence intensity (TDF [3]): 193 (active) | H1.0 immunofluorescence intensity (HCC1569 [4]): 148 (active)
